Assay outcomes: PubChem, NMMLSC
Jurkat autofluor = compound fluoresces in Jurkat cells, VLA-4 screen interference | compound autofluorescence, flow cytometry; stronger effect = higher value; 1 = vehicle-only cell background | fluorescence ratio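 (tested at 10 µM compound in the well)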 | hit rate 0.61% among 24,000 | AID 576;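 active = fluorescence ratio above 2.44, which is 1 plus 3 SD of all ratios; inconclusive = signal too bright to measure linearly, ratio around 10 or more; inactive = fluorescence ratio below 2.44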;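 note: green fluorescence of cells measured with 488 nm excitation and 530 nm emission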
VLA-4 antagonist = blocks LDV-FITC ligand binding to Mn2+-activated human VLA-4 integrin. P13612. Jurkat cells, LDV-FITC binding with Mn2+, flow cytometry; 100% = Mn2+-driven binding gain fully reversed. inhibition, % at 10 µM (by protocol). hit rate 0.2% among 24,000. AID 529;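 active = inhibition above 50%; inconclusive = compound itself fluorescent, judged against control cell fluorescence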;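 note: 0% = Mn2+ stimulated cells lacking compound and 100% = ligand binding without Mn2+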
Target sequence (P13612 whole entry, looked up): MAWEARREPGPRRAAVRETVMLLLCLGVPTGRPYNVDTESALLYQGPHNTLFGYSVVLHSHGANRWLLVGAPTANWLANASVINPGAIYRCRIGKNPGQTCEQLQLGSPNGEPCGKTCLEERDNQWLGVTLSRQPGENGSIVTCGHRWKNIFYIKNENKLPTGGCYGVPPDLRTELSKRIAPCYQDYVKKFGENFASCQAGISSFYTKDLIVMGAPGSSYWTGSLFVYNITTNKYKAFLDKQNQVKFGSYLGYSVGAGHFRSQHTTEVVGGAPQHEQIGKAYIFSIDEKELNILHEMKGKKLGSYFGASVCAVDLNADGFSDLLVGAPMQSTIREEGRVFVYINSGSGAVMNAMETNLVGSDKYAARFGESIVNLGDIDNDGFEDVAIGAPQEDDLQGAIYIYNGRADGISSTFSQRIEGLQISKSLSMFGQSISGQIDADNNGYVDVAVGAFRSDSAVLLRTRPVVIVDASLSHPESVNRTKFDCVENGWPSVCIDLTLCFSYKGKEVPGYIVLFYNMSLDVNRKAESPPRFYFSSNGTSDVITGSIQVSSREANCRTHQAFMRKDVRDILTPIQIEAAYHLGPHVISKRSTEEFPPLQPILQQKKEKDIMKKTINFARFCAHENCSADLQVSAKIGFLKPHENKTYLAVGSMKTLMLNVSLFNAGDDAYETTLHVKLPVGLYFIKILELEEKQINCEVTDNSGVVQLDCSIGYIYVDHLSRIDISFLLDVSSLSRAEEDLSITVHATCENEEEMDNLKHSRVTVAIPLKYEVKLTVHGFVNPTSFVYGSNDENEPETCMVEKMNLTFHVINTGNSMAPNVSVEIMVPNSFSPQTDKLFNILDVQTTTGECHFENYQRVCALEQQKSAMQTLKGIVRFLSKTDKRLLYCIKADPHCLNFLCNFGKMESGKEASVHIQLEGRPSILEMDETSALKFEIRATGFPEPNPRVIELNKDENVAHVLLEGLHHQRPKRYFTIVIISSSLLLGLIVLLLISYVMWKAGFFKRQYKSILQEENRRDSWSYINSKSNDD
VLA-4 allo ag = allosterically activates the human VLA-4 integrin; AID 528; 24,000 tested, under 10 active; P13612; activation, % at 10 µM (by protocol); Jurkat cells, LDV-FITC binding, flow cytometry;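 active = fluorescent ligand binding to cells raised by more than 40% of the manganese-induced maximum; inconclusive = compound's own fluorescence above 85% of the ligand control signal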;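 note: 0% = ligand binding without compound and 100% = manganese-stimulated maximal binding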
Proteasome disasm = blocks ATP-dependent breakdown of the yeast 26S proteasome. anti-FLAG beads, GFP-proteasome disassembly, flow cytometry. hit rate 0.2% among 24,000. AID 751. inhibition of disassembly, % (no concentration beside the values);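 active = inhibition of disassembly above about 33%, limit read from the data; inconclusive = likely self-fluorescent, control bead median signal at least 40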;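 note: plate controls were ATP control with full disassembly for no effect and ATP-gamma-S intact proteasomes for full effect; higher percent means more bead fluorescence retained so stronger block of disassembly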
Active calls of the source: *; ? = inconclusive; · = not tested or not shown. In the library only some 0.94% were active in any assay of this set; here they are far more common.

SMILES | Jurkat autofluor | VLA-4 antagonist | VLA-4 allo ag | Proteasome disasm
C=CCN(c1ccccc1)S(=O)(=O)c1ccc2c(c1)oc(=O)n2C | 2.48* | ? | ? | 0.2
Cc1noc(/C=C/c2ccco2)c1S(=O)(=O)N1CCC(C(=O)N2c3ccccc3CC2C)CC1 (stereo not drawn) | 1.06 | -4.0 | 2.0 | 105.2*
CC1Cc2ccccc2N1C(=O)c1cc2c(=O)n3ccccc3nc2n1C (stereo not drawn) | 1.28 | ? | ? | -1.7
CC(C)N(CCc1ccncc1)C(=O)Nc1ccc(Cl)c(Cl)c1 | 1.16 | ? | ? | -1.5
CCCCC1C(=O)N(c2ccccc2)N(c2ccccc2)C1=O | 0.97 | 80.0* | -43.3 | 1.0
CC(=O)c1ccc(OCC(O)CN2CCN(Cc3ccccc3)CC2)cc1 (stereo not drawn) | 0.97 | -23.0 | 5.0 | 0.3
Cc1noc(C)c1S(=O)(=O)Nc1ccc(C(=O)NC2CCCCC2)cc1 | 3.02* | ? | ? | 2.8
O=S(=O)(c1cccc2nsnc12)N1CCc2ccccc21 | 1.07 | 15.7 | -3.0 | 2.5
Cc1nc(NCc2ccccn2)c2ccccc2n1 | 2.79* | ? | ? | 28.3
Cc1ccc(C2C3CSCC=C3C(C#N)=C(N)C2(C#N)C#N)cc1 (stereo not drawn) | 8.79* | ? | ? | 40.3*
COc1cc(-n2nc(C)c3c2OC(N)=C(C#N)C3c2ccccc2)c(Cl)c(Br)c1O (stereo not drawn) | 2.95* | ? | ? | 5.0
CCCOc1ccc(C(CC(=O)O)NC(=O)c2ccc3c(c2)OCO3)cc1 (stereo not drawn) | 1.04 | 88.0* | -9.0 | -0.9
Cc1cccc(NC(=O)c2cnc3sccn3c2=O)n1 | 1.04 | -1.0 | -5.5 | 1.1
O=c1c[n+]([O-])c2ccccc2n1OCc1c(F)cccc1F | 3.11* | ? | ? | 13.3
CCC(=O)N1CCN(c2nc(-c3ccccc3)c3c(c2C#N)CCCC3)CC1 | 1.22 | -7.0 | -5.5 | 4.5
O=C(O)CCC(=O)c1c[nH]c2ccccc12 | 1.02 | -46.0 | 11.0 | 0.5
O=C(Cn1nc(-c2ccc3c(c2)OCCO3)ccc1=O)Nc1ccc(N2CCOCC2)cc1 | 1 | 96.0* | -27.0 | -0.7
COC(=O)c1ccc2c(c1)NC(=O)C(N1CCCCC1)S2 (stereo not drawn) | 1.09 | ? | ? | 4.5
CCOC(=O)c1ccc(COC(=O)c2cc3ccccc3oc2=O)o1 | 1 | 1.0 | -11.0 | 1.4
COc1ccc2nc(NC(=O)C3CCCN(S(=O)(=O)c4cccc5nsnc45)C3)sc2c1 (stereo not drawn) | 2.07 | ? | ? | 24.4
COc1ccc2c(c1)c1nc(SCC(C)C)n(CCO)c(=O)c1n2C | 1.01 | -10.0 | 4.0 | 0.4
CCCN1Cc2cccc(C(=O)Nc3ccc(CN4CCCC4)cc3)c2C1=O | 1.04 | -2.0 | 1.0 | 102.3*
CCN1C(=O)c2cccc3c(NC(=O)c4ccc(S(=O)(=O)N(C)C)cc4)ccc1c23 | 1.08 | -9.5 | 5.5 | 1.0
NC1=CC(=O)c2cccc3cccc1c23 | 3.49* | ? | ? | 6.1
COc1ccc(CCN2CCC(Nc3nc4ccccc4n3Cc3ccc(F)cc3)CC2)cc1 | 2.57* | ? | ? | 1.1
SMILES | Jurkat autofluor | VLA-4 antagonist | VLA-4 allo ag | Proteasome disasm
Cc1cccc(-n2nnc(C(=O)NCc3ccccc3)c2N)c1 | 1.07 | -10.3 | 1.3 | -1.7
CCOC(=O)C1CCN(C(=O)c2sc3nc(-c4ccccc4)cn3c2C)CC1 | 2.78* | ? | ? | 0.0
CNc1nn(-c2cccc(Cl)c2)nc1N | 8.09* | ? | ? | ?
Cc1c(C(=O)N2CCN(c3ccc(F)cc3)CC2)sc2nc(-c3ccccc3)cn12 | 1.06 | 30.0 | -9.0 | 0.7
Cc1nc(SCC(=O)c2c[nH]c3ccccc23)n[nH]1 | 3.39* | ? | ? | 9.4
CC(=O)c1cccc(S(=O)(=O)NCC(c2ccco2)N2CCCCC2)c1 (stereo not drawn) | 1.09 | -4.0 | -2.5 | 4.1
CCOC(=O)Cn1c(=O)oc2cc(S(=O)(=O)Nc3c(C)cc(C)cc3C)ccc21 | 6.02* | ? | ? | 0.1
COC(=O)C1CCN(C(=O)c2sc3nc(-c4ccc(F)cc4)cn3c2C)CC1 | 1.15 | -3.0 | -2.0 | 0.9
CCC1Oc2ccc(C)cc2N(CC(=O)NCc2cccc(OC)c2)C1=O (stereo not drawn) | 0.99 | -14.0 | 7.0 | -0.1
COc1cccc2c1C(=O)c1c(O)c3c(c(O)c1C2=O)C[C@@](O)(C(=O)CO)C[C@@H]3O[C@H]1C[C@H](N)[C@H](O)[C@H](C)O1 | 6.26* | ? | ? | ?
Cc1nn(-c2ccccc2)c2c1C(c1c(C)[nH]c(C#N)c1C)C(C#N)=C(N)O2 (stereo not drawn) | 1.1 | -6.0 | -3.0 | 1.0
Cc1noc(C)c1S(=O)(=O)N1CCC(C(=O)N2CCN(C(=O)c3ccco3)CC2)CC1 | 1.06 | -15.0 | 4.0 | -0.6
O=C(CN1C(=O)CSC1=O)Nc1ccc(N2CCOCC2)cc1 | 1.02 | -12.5 | 5.5 | -1.8
CC(C)Cn1cc(C(=O)N2CCN(c3ccccn3)CC2)c2c3ccccc3n(C)c2c1=O | 1.13 | 5.0 | -5.0 | -1.0
COc1ccc(S(=O)(=O)C(C#N)c2nc3ccccc3nc2N2CCCC(C)C2)cc1 (stereo not drawn) | 2.95* | ? | ? | -3.0
CCCCn1c(NC(=O)CC)c(C#N)c2nc3ccccc3nc21 | 3.14* | ? | ? | 6.7
Cc1ccc(-c2nc(CS(=O)CC(=O)NC3CCC(C)CC3)c(C)o2)cc1 (stereo not drawn) | 0.84 | ? | ? | 0.4
COc1ccc(CCn2c(-c3ccco3)nc3nc4ccccc4nc32)cc1 | 1.67 | ? | ? | 8.8
CN1CC=C2C(C#N)=C(N)C(C#N)(C#N)C(Cc3ccccc3)C2C1 (stereo not drawn) | 2.59* | ? | ? | 26.1
CCc1ccc(CNC(=O)CN2C(=O)COc3ccccc32)cc1 | 1.07 | 52.0* | -3.0 | -0.1
Cc1ccc(NC(=O)c2ccc(NS(=O)(=O)c3c(C)noc3C)cc2)cc1C | 1.05 | 22.7 | -15.3 | -0.3
CCOc1ccc(C(CC(=O)O)NC(=O)C23CC4CC(CC(C4)C2)C3)cc1 (stereo not drawn) | 1 | 111.0* | -20.0 | ·
CCn1c2ccccc2c2cc(N)ccc21 | 3.39* | ? | ? | ?
COc1ccc(C)cc1NS(=O)(=O)c1cccc2nonc12 | 1.09 | 17.0 | -1.0 | -0.7
CCCCOc1ccc(-c2nnn(CC(=O)Nc3ncc(CC(=O)OCC)s3)n2)cc1 | 1 | 93.5* | -34.5 | -0.4
SMILES | Jurkat autofluor | VLA-4 antagonist | VLA-4 allo ag | Proteasome disasm
COc1ccc2[nH]cc(CCN=C3SCC(=O)N3C)c2c1 | 1.4 | ? | ? | 0.1
COc1ccccc1Cn1c(-c2ccco2)nc2nc3ccccc3nc21 | 2.61* | ? | ? | 6.1
Cc1noc(C)c1S(=O)(=O)N1CCC(C(=O)N2CCN(c3ccccc3Cl)CC2)CC1 | 0.98 | 9.0 | 2.0 | -2.7
Cc1cccn2c(=O)c3cc(C(=O)N4c5ccccc5CC4C)n(C)c3nc12 (stereo not drawn) | 2.7* | ? | ? | 4.4
Nc1cc(C(=O)O)ccc1Nc1ccccc1 | 1.04 | 6.0 | 0.0 | -0.6
CCN(CCCNS(=O)(=O)c1ccc2c(c1)CCN2C(C)=O)c1cccc(C)c1 | 1 | 8.0 | 9.0 | -1.1
